Screens deposited in PubChem by National Center for Advancing Translational Sciences (NCATS).
In the library only some 12% were active in any assay of this set; here they are far more common.
G9a inh-1 – G9a (human) methyltransferase inhibition | hit rate 8.8% among 350,000 | Potency, µM (top dose mostly 102 µM), for the others: top-dose activity, negative = inhibition, actives largely listed as inhibitors | Q96KQ7 | G9a H3K9 monomethylation, AlphaScreen, 2 h | AID 504332; further: potency means the concentration at half of the fitted maximal effect; on the % scale 0 is the no-effect control and ±100 the full control effect; nearly all actives have a fitted effect of over 75% in size
Target sequence (Q96KQ7 913-1193 limits assumed): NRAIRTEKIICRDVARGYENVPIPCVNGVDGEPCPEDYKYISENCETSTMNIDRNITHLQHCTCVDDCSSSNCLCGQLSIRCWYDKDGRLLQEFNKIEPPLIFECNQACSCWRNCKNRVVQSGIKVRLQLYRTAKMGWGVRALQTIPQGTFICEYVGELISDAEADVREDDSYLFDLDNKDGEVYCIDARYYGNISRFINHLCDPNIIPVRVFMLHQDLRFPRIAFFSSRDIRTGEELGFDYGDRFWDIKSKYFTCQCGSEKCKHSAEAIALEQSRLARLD
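G9a (20 nM) was preincubated 15 min with compound, then reacted 2 h at room temperature with 500 nM biotin-H3K9 peptide and 20 µM SAM. Monomethyl-H3K9 detected by AlphaScreen using anti-H3K9me1 antibody.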
BAZ2B inh – blocks human BAZ2B | Q9UIF8 | hit rate 4.4% among 360,000 | Potency, µM (top dose mostly 114 µM), for inactives: at the top dose activity change, negative = inhibition, usual class: inhibitors | AID 504333 | AlphaScreen BAZ2B-H3K14Ac peptide displacement; further: potency means the concentration at half of the fitted maximal effect; on the % scale 0 is the no-effect control and ±100 the full control effect; nearly all actives have a fitted effect of over 60% in size
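AlphaScreen displacement: compounds (up to 110uM) incubated 30 min at room temperature with a preformed 50 nM BAZ2B/50 nM biotinylated H3K14Ac peptide complex in PBS pH 7.4 with Tween-20. Donor and acceptor beads at 10 ug/mL final added, 20 min light-protected before reading.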
HP1b binding inh – HP1-beta chromodomain-methylated histone interaction inhibition; P83916; AlphaScreen HP1-beta / biotin-H3K9me3 peptide binding; Potency, µM (highest dose often 114 µM), without a hit: top-dose activity change, negative = inhibition, usual class: inhibitors; hit rate 0.56% among 390,000; AID 540317; further: potency means the concentration at half of the fitted maximal effect; nearly all actives have a fitted effect of over 70% in size
Target sequence (P83916 whole entry, looked up): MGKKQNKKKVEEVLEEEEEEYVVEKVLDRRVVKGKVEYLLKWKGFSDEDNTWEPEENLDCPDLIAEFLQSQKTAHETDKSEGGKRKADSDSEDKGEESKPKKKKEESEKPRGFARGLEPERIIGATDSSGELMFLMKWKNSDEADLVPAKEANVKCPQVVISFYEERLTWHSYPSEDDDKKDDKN
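Compound inhibition of the preformed complex between 50 nM HP1-beta and 50 nM biotinylated H3K9me3 peptide was read by AlphaScreen. Buffer was PBS pH 7.4 with 0.01% Tween-20. Incubations ran 30 min at room temperature, with 10 ug/mL donor/acceptor beads.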
L3MBTL1 inh-1 – blocks human L3MBTL1; Q9Y468; AlphaScreen L3MBTL1–H3K9me1 peptide binding; Potency, µM (highest dose often 57.1 µM), inactives show at the top dose activity, negative = inhibition, actives largely listed as inhibitors; hit rate 0.66% among 230,000; AID 485360; further: potency means the concentration at half of the fitted maximal effect; on the % scale 0 is the no-effect control and ±100 the full control effect; nearly all actives have a fitted effect of over 60% in size
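L3MBTL1 50 nM + b-AHA-H3(1-15)K9me1 75 nM, 30 min RT; compound added, 30 min RT; streptavidin donor/Ni-chelate acceptor beads 10 ug/mL each final, 30 min RT dark; AlphaScreen read.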
JMJD2A Tudor – inhibitors of human JMJD2A Tudor domain; Potency, µM (series often up to 114 µM), inactives show at the top dose activity change, negative = inhibition, most hits filed as inhibitors; AlphaScreen JMJD2A-Tudor / H3K4me3 peptide binding; hit rate 4.4% among 390,000; AID 504339; further: potency means the concentration at half of the fitted maximal effect; on the % scale 0 is the no-effect control and ±100 the full control effect; nearly all actives have a fitted effect of over 50% in size
Sfp PPTase inh – inhibitors of Bacillus subtilis Sfp phosphopantetheinyl transferase; hit rate 3.5% among 310,000; Potency, µM, without a hit: largest response in the series, negative = inhibition, hits mostly inhibitors; AID 1490; Biochemical Sfp PPTase activity, qHTS; Q9F4F7;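 further: the enzyme is Sfp with the accession as filed and its product quenches rhodamine fluorescence; potency means the concentration at half of the fitted maximal effect; 0% = enzyme reaction without inhibitor and -100% = no enzyme wells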
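Fluorescence-quenching assay with 15 nM Sfp, 5 uM rhodamine-CoA and 12.5 uM BHQ-2-labelled ybbR peptide in pH 7.6 Hepes/MgCl2 buffer. Enzyme was pre-incubated with compound for 15 min at room temperature. Rate was taken from the 30-min fluorescence change (525/598 nm).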
Sfp PPTase conf – Sfp phosphopantetheinyl transferase inhibition, confirmation; shares compounds with Sfp PPTase inh; Sfp PPTase enzymatic assay, qHTS titration; Potency, µM (series often up to 114 µM), without a hit: at the highest dose activity change, negative = inhibition, actives largely listed as inhibitors; hit rate 79% among 380;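 further: potency means the concentration at half of the fitted maximal effect; plate controls were uninhibited Sfp reaction for no effect and no enzyme control for full effect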
Target sequence (Q9F4F7 whole entry, looked up): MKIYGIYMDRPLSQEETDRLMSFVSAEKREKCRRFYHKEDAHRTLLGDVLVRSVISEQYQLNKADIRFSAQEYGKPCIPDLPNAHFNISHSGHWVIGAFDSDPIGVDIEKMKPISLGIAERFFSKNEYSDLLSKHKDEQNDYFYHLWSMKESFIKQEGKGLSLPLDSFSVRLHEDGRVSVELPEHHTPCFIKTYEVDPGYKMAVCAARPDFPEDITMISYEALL
Sfp gel assay – Inhibits Bacillus subtilis Sfp phosphopantetheinyl transferase; purified Sfp, gel-based phosphopantetheinylation read-out; Potency, µM, actives largely listed as inhibitors; shares compounds with Sfp PPTase inh; hit rate 20% among 210;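 active means potency below 100 µM; inconclusive means dose-dependent response but potency above 100 µM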;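 further: band intensities scaled against SCH202676 control wells before curve fitting; potency is an IC50 for inhibitors of Sfp transfer activity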
L3MBTL1 inh-2 – blocks human L3MBTL1 methyl-lysine binding. shares compounds with L3MBTL1 inh-1. L3MBTL1 methyl-lysine binding inhibition, biochemical qHTS. Potency, µM, actives largely listed as inhibitors. hit rate 91% among 500; further: potency means the concentration at half of the fitted maximal effect; nearly all actives have a fitted effect of over 70% in size
AlphaScreen ctr2 – interferes with AlphaScreen signal in L3MBTL1 counterscreen; 500 tested, under 10 active; AlphaScreen counterscreen, signal inhibition; shares compounds with L3MBTL1 inh-1; Potency, µM (titrated, usually from 57.1 µM), without a hit: at the highest dose activity change, negative = inhibition, most hits filed as inhibitors; AID 602224; further: potency means the concentration at half of the fitted maximal effect; 0% is about no effect
G9a inh-2 – inhibits human G9a histone lysine methyltransferase, hit confirmation; shares compounds with JMJD2A Tudor; G9a H3K9 monomethylation, AlphaScreen, 2 h; Potency, µM, most hits filed as inhibitors; hit rate 89% among 370; AID 588344; further: potency means the concentration at half of the fitted maximal effect; nearly all actives have a fitted effect of over 65% in size
An asterisk follows results filed as active; i = inactive; ? = inconclusive; · = no result given; ! = a repeat was not active; [ ] = remark or other dose. Unless noted, the call rests on the fitted dose curve; in most records, active means well fitted curve in the direction sought with a large enough effect; inconclusive means small, poorly fitted or top-dose-only effect, or another doubt; inactive means no such curve, though single readings can be large; an effect the other way counts as inactive or inconclusive.

SMILES	G9a inh-1	BAZ2B inh	HP1b binding inh	L3MBTL1 inh-1	JMJD2A Tudor	Sfp PPTase inh	Sfp PPTase conf	others
CC1=NOC(=O)/C1=C\c1ccc(-c2ccc(Cl)c(C(=O)O)c2)o1	16µM*	79µM*	?	20µM*	79µM*	56µM*	·	L3MBTL1 inh-2=2.7*;AlphaScreen ctr2=-21%
Cc1ccc(OCc2nc(-c3ccccc3)no2)cc1	440%	125%	83%	·	-3%[11.4 µM]	1%	·
O=c1c2ccccc2nc2n1-c1ccccc1CCC2	-5%[12.7 µM]	-9%	44%	0%	-10%	10%	·
COc1ccc(CC(=O)NNC(=O)c2ccc(Br)o2)cc1	7%	-19%	27%	·	-3%	9%	·
Cc1nn(-c2ccccc2)c2nc(-c3ccco3)cc(C(=O)O)c12	20µM*	?	9%	11µM*	?	13µM*	21µM*	Sfp gel assay=?;L3MBTL1 inh-2=1.1*;AlphaScreen ctr2=3%
COc1ccc(OC)c(Nc2nc(=O)c3cccnc3s2)c1	0.56µM*	56µM*	?	-24%	18µM*	2.8µM*	19µM*	G9a inh-2=0.45*
COc1ccccc1C1=Nn2c(COc3ccccc3)nnc2SC1	3.2µM*	?	·	-10%	·	14µM*	11µM*
Cc1ccc(C)c(S(=O)(=O)c2nnn3c2nc(NC2CCCCC2)c2sccc23)c1	-9%[59 µM]	-22%	-11%	·	-28%	·	·
CC1=C(C(=O)O)N2C(=O)[C@@H](NC(=O)[C@@H](N)c3ccc(O)cc3)[C@@H]2SC1	8%[21.5 µM]	·	·	·	·	32µM*	-2%[53.7 µM]	Sfp gel assay=?
Cc1ccc(-c2cc(C(=O)O)c3cc(Br)ccc3n2)o1	1.3µM*	56µM*	-25%	32µM*	25µM*	3.2µM*	3.7µM*	Sfp gel assay=i;L3MBTL1 inh-2=21*;AlphaScreen ctr2=-5%
Cn1ncc2c(c(SCc3ccc(Cl)cc3Cl)nn2C)c1=O	8.9µM*	0%	?	3%	-30%	25µM*	17µM*
COC(=O)c1ccc(N2NC(=O)/C(=C/c3ccc(-c4ccc(Cl)c(C(=O)O)c4)o3)C2=O)cc1	18µM*	50µM*	?	6.3µM*	56µM*	-10%	·	L3MBTL1 inh-2=1.7*;AlphaScreen ctr2=-17%
COc1cccc2sc(N3CCN(C(=O)CCS(=O)(=O)c4ccc(F)cc4)CC3)nc12	-1%[59 µM]	-5%	0%	·	-12%	·	·
CCc1nn2c(=O)cc(COC(=O)c3cccc(NC(=O)CCc4ccccc4)c3)nc2s1	24%[59 µM]	-10%	20%	·	-4%	·	·
CC(=O)c1c(C)[nH]c(C(=O)Nc2cccc(S(=O)(=O)N3CCCC3)c2)c1C	·	·	-5%	-6%	-32%	·	·
O=C(CSc1nnc(SCC(=O)c2ccco2)s1)c1ccco1	-12%[59 µM]	?	?	?	20µM*	14µM*	47µM*	Sfp gel assay=?
C=CCc1cc(F)c(S(=O)(=O)N2CCN(S(=O)(=O)c3ccc4c(c3)OCCO4)CC2)cc1F	·	·	·	·	-10%	·	·
O=C1NN(c2ccccc2)C(=O)/C1=C/c1ccc(-c2ccc(C(=O)O)cc2)o1	·	50µM*	?	13µM*	56µM*	-1%	·	L3MBTL1 inh-2=3*;AlphaScreen ctr2=?
CN1CCN(C(=S)C(=O)Nc2ccc(Br)cc2)CC1	2.5µM*	-18%	?	-6%	89µM*	1.3µM*	6.6µM*
COc1ccc(NC(=O)CN(C)S(=O)(=O)c2ccc(Cl)cc2)c([N+](=O)[O-])c1	·	7%	4%	4%	-15%	9%	·
OCC1=C[C@@H](O)[C@@H]2C=CO[C@@H](OC3O[C@H](CO)[C@@H](O)[C@H](O)[C@H]3O)[C@H]12 (stereo not given in full)	·	·	·	·	·	5%	·
CC[C@H](C)Cc1cn([C@@H](CCCCNC(=O)OC(C)(C)C)C(=O)NCCCCCCCCCCC(=O)N2CCN(C(=O)OC(C)(C)C)CC2)nn1	14%[2.33 µM]	6%	21%	-1%	-20%	·	·
Cc1c(C(=O)N(C)C)sc2c1c(=O)n(-c1ccccc1C(F)(F)F)c(=O)n2Cc1cccc(F)c1	2%[59 µM]	-17%	29%	·	-12%	·	·
N#C/C(=C/c1ccc(Sc2nc3ccccc3[nH]2)o1)c1cccc(F)c1	?	-4%	38%	·	-24%	11%	·
COC(=O)C(CC(=O)c1ccc(Br)cc1)n1ccnc1 (stereo not given)	?	50µM*	·	-14%	·	1.6µM*	8.3µM*
SMILES	G9a inh-1	BAZ2B inh	HP1b binding inh	L3MBTL1 inh-1	JMJD2A Tudor	Sfp PPTase inh	Sfp PPTase conf	others
c1cncc(-c2nc(-c3ccco3)cs2)c1	?	?	6%	·	?	7.9µM*	15µM*	G9a inh-2=10*
Cc1c(C(=O)OCC2CCCO2)[nH]c2c1C(=O)CC(c1ccco1)C2 (stereo not given)	18µM*	22µM*	?	14µM*	?	16µM*	37µM*	Sfp gel assay=i;L3MBTL1 inh-2=6*;AlphaScreen ctr2=-2%
O=C(/C=C/c1ccco1)Nc1cc(Cl)ccc1C(=O)O	8.9µM*	?	-6%	28µM*	?	56µM*	·	L3MBTL1 inh-2=11*;AlphaScreen ctr2=16%
CCOc1ccccc1CSc1nc2ccccc2[nH]1	5%[59 µM]	6%	78%	6%	7%	0%	·
C(=C\c1nc(-c2ccccc2)oc1Nc1ccc2ccccc2c1)/c1ccccc1	·	·	·	·	·	5%	·
CCCn1c(=O)c2ccccc2n2c(SCc3cc(=O)oc4ccc5ccccc5c34)nnc12	?	-1%	45%	-8%	?	-14%	·
Oc1ccc(NCc2ccccc2OCc2ccccc2)cc1	1.8µM*	28µM*	?	?	56µM*	25µM*	11µM*	Sfp gel assay=?;G9a inh-2=5.8*
Cn1c(/C=C/c2ccccc2[N+](=O)[O-])nc2ccccc2c1=O	-5%	-6%	11%	5%	-4%	16%	·
CNC(=O)[C@H](C)/C=C(\c1cccnc1)C(NC(=O)OCc1ccccc1)c1ccc(C(=O)OC)cc1 (stereo not given in full)	·	·	·	·	·	18%	·
